aSyn 5UTR act: Activators working through SNCA 5'UTR binding (MLPCN); alpha-synuclein 5'UTR reporter, activators screen; activity score, % (tested at 7.5 µM), hits read low; 300,000 tested, 7.1% active; in the data active means activity score below about -60%
The depositor's hits bear a star. Only a sample is shown.

SMILES	aSyn 5UTR act
CCCCCCSc1nsc(NC(C)=O)n1	-97*
O=[N+]([O-])c1ccc(N=Nc2ncc[nH]2)cc1	-96*
Cc1csc(NC(=O)/C=C/c2ccco2)n1	-168*
C/C(=N\NC(=O)c1ccc(C)cc1)c1c(C)[nH]n(-c2ccccc2)c1=O	67
CCNc1nc(C)c2cc(Br)c(=O)n(CC)c2n1	76
c1ccc(-c2nc(-c3ccncc3)no2)cc1	-141*
CN(C)CCn1c(NC(=O)c2ccc(Cl)cc2)nc2ccccc21	-239*
CN(C)c1cccc(C(=O)NC2CCCCCC2)c1	-118*
Cn1c(=N)n(CC(=O)c2cccs2)c2ccccc21	-92*
O=C(Nc1ccc(N2CCOCC2)c(Cl)c1)c1ccc2c(c1)OCCO2	-93*
O=c1c2ccccc2oc2ccc(Oc3ccccc3)cc12	-123*
COC(=O)C(Cc1ccc(O)cc1)N1Cc2ccccc2C1=O (configuration not stated)	-144*
N#C/C(=C(/O)c1ccc(F)cc1)c1nc2ccccc2s1	-136*
Cc1sc2c(c1C)C(=O)NC(c1ccccc1F)N2 (configuration not stated)	-115*
Cn1cccc1C1NC(=O)c2c(sc3c2CCC(C(C)(C)C)C3)N1 (configuration not stated)	-97*
N/C(=N\N=C\c1ccc(O)cc1)c1nonc1N	-182*
C/C(=N\Nc1ncc(Cl)cc1Cl)c1ccccn1	101
N/C(=N\OC(=O)C1CCCCC1)c1cccc(Br)c1	-170*
CC(C)[C@H](NC(=O)c1ccccc1Cl)C(=O)Nc1nc(-c2ccccn2)cs1	64
CCOc1ccc(OCc2ccc(C(=O)N/N=C(\C)c3ccccn3)cc2)cc1	64
O=C1Nc2ccccc2/C1=C/c1cnc(-c2ccccc2)[nH]1	-78*
O=C(O)c1ccc2c(c1)C(=O)N(c1ccc(C(=O)OCC(=O)c3ccccc3)cc1)C2=O	-62*
Cc1ccccc1OCc1nc2c3cnn(C)c3ncn2n1	-152*
O=C(CSc1nnc(-c2ccccc2)o1)N1CCCCC1	-74*
Cc1cc(SCC(=O)c2cccs2)nc2ccccc12	-81*
SMILES	aSyn 5UTR act
Clc1ccccc1N1CCN(Cc2c[nH]c3ccccc23)CC1	64
COc1ccc2c(CC(=O)Nc3ncc(C)s3)coc2c1	-133*
COc1ccc(-c2ccc(SCC(=O)c3cccs3)nn2)cc1	-94*
Cn1nnnc1SCc1nnc(-c2ccc(Cl)cc2)o1	-75*
O=C(Nc1ccc(O)cc1)c1ccc(C(=O)c2ccccc2)o1	-120*
N#Cc1ccccc1NC(=O)COc1ccc2c(c1)OCO2	-130*
S=C(c1ccc(-c2cccc(Cl)c2)o1)N1CCOCC1	-144*
O=C(Nc1nccs1)c1ccc(-c2ccc(Cl)cc2)o1	-207*
Cc1cccc(NC(=O)c2n[nH]c([N+](=O)[O-])c2Br)c1C	-62*
O=C(Nc1ccccn1)c1ccc2ccccc2c1O	-144*
Cc1ccc(/C=C2\SC(=S)N(CCCC(=O)NC3CCCC3)C2=O)cc1	98
O=C(CSc1nc2ccccc2s1)N1CCCCC1	-110*
CC(=O)COc1ccc2c3c(c(=O)oc2c1C)CCCCC3	-120*
Cc1sc2ncnc(N/N=C/c3ccc(O)cc3)c2c1C	-64*
O=C(Nc1ccc2oc(-c3ccccc3)nc2c1)c1cc(-n2cnnc2)ccc1Cl	-64*
Cc1noc(C(=O)Nc2ccc3c(c2)OCO3)c1Cl	-205*
O=[N+]([O-])c1ccc2c(c1)nc1n2CCN(c2ccccc2)C1	-125*
Clc1ccccc1Cn1nnc(-c2ccccc2)n1	-153*
CC(C)(C)C1CCC(=O)N(CCSc2ccccc2)CC1 (configuration not stated)	-145*
O=c1c2ccc([N+](=O)[O-])c3cccc(c32)c2nc3ccccc3n12	79
O=C(CSc1ccccn1)c1ccc2c(c1)OCO2	-149*
O=C(CCC1CCCC1)Nc1ccc(Br)cn1	-197*
Nc1nc(N)nc(COc2ccccc2)n1	-106*
COn1c(-c2ccc(Cl)cc2)nc2ncccc21	-107*
N=C1C(c2nc3ccccc3[nH]2)=C(O)CN1c1ccc(F)cc1	-65*
SMILES	aSyn 5UTR act
CC(N=c1ccccn1C(=O)Nc1ccc(Cl)cc1)c1ccco1 (configuration not stated)	-121*
Cc1sc(NC(=O)Nc2ccccc2)c(C(N)=O)c1C	-161*
CN(C)S(=O)(=O)c1ccc(C(=O)NCCOc2ccccc2)cc1	-106*
COc1ccc(CC(=O)Nc2cccc(-c3nnc(-c4cccc(C)c4)o3)c2)cc1OC	-187*
Nc1nc(Nc2ccccc2)nc(NCc2ccccc2)c1[N+](=O)[O-]	84
CCC(=O)Nc1ccc2c(c1)ncn2-c1ccccc1	-75*
COc1ccc(O)c(-c2cc(-c3cccs3)[nH]n2)c1	-125*
O=C(N/N=C\c1c(O)ccc2ccccc12)c1ccc(S(=O)(=O)N2CCCCC2)cc1	114
COc1cc(/C=N/NC(=O)c2ccncc2)ccc1OCc1cnc(Cl)s1	-153*
Nc1ccc(C(=O)n2c3ccccc3c3ccccc32)cc1	117
O=C(Nc1ccccc1Cl)C(=O)c1cn(CC(=O)N2CCOCC2)c2ccccc12	-125*
O=C(Nc1nnc(-c2cccs2)s1)C1CC1	-89*
Cc1nn(C)cc1CNC(=O)Nc1cccc(Cl)c1	-169*
CCOc1ccc(N(CC(=O)Nc2ccc(C)c(C)c2)S(C)(=O)=O)cc1	-171*
C/C(=N\NC(=O)c1cccs1)C(C)(C)C	-94*
CCOc1ccc(N(CC(=O)NCc2ccc(OC)cc2)S(C)(=O)=O)cc1	-81*
COc1cc(OC)c(OC)cc1CN1CCCC(C(=O)c2ccccc2SC)C1 (configuration not stated)	50
CC(=O)Nc1cccc(NC(=O)c2oc3ccccc3c2C)c1	-272*
O=C(O)CC(=O)Nc1ccc(Oc2ccc(C(F)(F)F)cn2)c(Cl)c1	65
COc1ccc2sc(NC(=O)CC(C)C)nc2c1	-120*
Cn1c(/C=C/c2ccc(Cl)cc2)c([N+](=O)[O-])c(=O)n(C)c1=O	-147*
O=C(N/N=C1\C(=O)c2cccc3cccc1c23)c1ccc(O)cc1	-137*
N#C/C(=C(/O)COc1ccccc1)c1nc2ccccc2s1	-63*
Cc1cc(=O)n2cc(-c3ccccc3)nc2[nH]1	-70*
COc1ccc(/C=C/C(=O)c2cc(F)ccc2OC(=O)c2ccccc2C)cc1OC	82
SMILES	aSyn 5UTR act
CCn1c(C)c(C)c2cc(C(=O)NC3CCCCCC3)ccc21	-87*
CC(=O)Oc1ccc(Cl)cc1/C=C/c1cc(OC(C)=O)c2ccccc2n1	-138*
Cc1ccc(-n2ncc3c(NCc4cccnc4)ncnc32)cc1C	-90*
CCOc1cccc(C(=O)Nc2cccc(C(C)=O)c2)c1	-151*
O=C(Nc1nnc(Cc2ccccc2)s1)c1ccco1	-95*
COc1cc(C(=O)Nc2nc3ccccc3[nH]2)cc(OC)c1OC	-76*
CC(C)(C)S(=O)(=O)Cc1nc(-c2ccc(Cl)c(Cl)c2)cs1	-67*
COc1ccc(C=C2c3ccccc3C(=O)c3ccccc32)c(OC)c1	98
O=C(Nc1nc2c(s1)CN(Cc1ccccc1)CC2)C1CCC1	-108*
CC(C)COc1ncnc2c1sc1nc3c(cc12)COC(C)(C)C3	-117*
CCC(=O)Nc1cccc(-n2nnnc2SCC(=O)c2ccc(C)c(C)c2)c1	-84*
CCOC(=O)N/N=C/c1ccccc1F	-135*
Cc1cc(C)c2c(N)c(C(=O)Nc3ccccc3F)sc2n1	-157*
CN(C)c1ccc(/C=C(/C#N)C(=O)NCc2ccccc2)o1	-96*
CN(C)CCNc1oc(/C=C/c2ccccc2)nc1C#N	-98*
Cc1ccc(NC(=O)CC2COc3ccccc3O2)cc1 (configuration not stated)	-89*
